IL1B secr inh – inflammasome signaling inhibition, IL-1 beta readout | THP-1 LPS/ATP IL-1B secretion, AlphaLISA, 16 h; hits give low values | activity change, % at 57.5 µM | actives 4.7% (n = 360,000); in the data active means activity change below about -50%; inconclusive means mostly about -30% to -49%
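Secreted IL-1B measured by AlphaLISA bead assay after 16 h compound exposure of THP-1 cells; compounds (final up to 57.5 uM) added 1 h before LPS (250 ng/mL) and ATP (1.25 mM) stimulation; lower signal means less secretion.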
ELG1 repair inh – inhibitors of ELG1-dependent DNA repair in HEK293T cells; HEK293T ELG1-luciferase reporter, luminescence, 16 h; DNA damage induced by 5-fluorouridine; Potency, µM (doses to about 46.1 µM), for the others: at the top dose activity change, negative = inhibition, most hits filed as inhibitors; actives 2.3% (n = 330,000); AID 504467; further: potency means the concentration at half of the fitted maximal effect; nearly all actives have a fitted effect of over 55% in size
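Reporter activity after DNA damage by 5-fluorouridine is monitored. Compound-treated cells incubate 16 hr at 37 °C, then ONE-Glo is added for 30 min before luminescence reading.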
Giardia killer – Giardia lamblia killing. AID 540267. Giardia lamblia trophozoite viability. actives 0.15% (n = 340,000). activity change, % at 7.66 µM, hits read low; in the data active means activity change below about -80%; inconclusive means between about -30% and that limit;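 further: parasites exposed to compound for two days anaerobically before the ATP read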
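Giardia lamblia trophozoites (100 cells/well) were incubated with compounds for 48 h at 37 deg C under anaerobic conditions. Viability was read as ATP content by one-step luminescence after 15-30 min at room temperature.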
DT40 TDP1 no CPT – qHTS for Inhibitors of human tyrosyl-DNA phosphodiesterase 1 (TDP1): qHTS in cells in absence of CPT; DT40 Tdp1-/- hTDP1 cells, no CPT, ATP luminescence, 48 h; actives 15% (n = 420,000); Potency, µM (doses to about 46.2 µM), without a hit: top-dose activity change, negative = growth inhibition, actives largely listed as inhibitors; AID 686978, 2013; further: potency means the concentration at half of the fitted maximal effect; nearly all actives have a fitted effect of over 55% in size
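No-CPT arm: Tdp1-/-;hTDP1 DT40 cells (400/well) plus compounds, incubated ≥48 hr at 37 °C. Readout CellTiter-Glo luminescence.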
TDP1 inh – TDP1 (human) enzyme inhibition; recombinant TDP1, AlphaScreen DNA substrate cleavage; Potency, µM (top dose mostly 130 µM), for the others: top-dose activity change, negative = inhibition, most hits filed as inhibitors; actives 0.28% (n = 350,000); AID 485290; further: potency means the concentration at half of the fitted maximal effect; nearly all actives have a fitted effect of over 40% in size
Target sequence (Q9NUW8 whole entry, looked up): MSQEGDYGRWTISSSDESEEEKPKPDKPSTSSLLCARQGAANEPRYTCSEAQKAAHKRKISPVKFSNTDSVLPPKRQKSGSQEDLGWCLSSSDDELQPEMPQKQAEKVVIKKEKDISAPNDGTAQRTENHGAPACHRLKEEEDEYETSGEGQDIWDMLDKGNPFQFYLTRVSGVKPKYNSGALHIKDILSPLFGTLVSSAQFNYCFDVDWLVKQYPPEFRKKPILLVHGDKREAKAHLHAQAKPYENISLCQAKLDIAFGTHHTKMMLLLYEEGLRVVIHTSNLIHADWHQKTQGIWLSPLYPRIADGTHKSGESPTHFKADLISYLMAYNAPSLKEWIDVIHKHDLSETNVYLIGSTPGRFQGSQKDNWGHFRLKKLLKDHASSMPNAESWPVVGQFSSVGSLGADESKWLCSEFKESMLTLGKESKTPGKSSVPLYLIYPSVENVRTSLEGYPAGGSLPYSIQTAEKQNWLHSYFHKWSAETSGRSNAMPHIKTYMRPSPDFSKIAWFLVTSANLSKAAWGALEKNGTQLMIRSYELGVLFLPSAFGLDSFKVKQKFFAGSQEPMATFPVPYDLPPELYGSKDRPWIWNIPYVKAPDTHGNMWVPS
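Recombinant E. coli-expressed Tdp1 (1 nM) preincubated with compound 15 min at RT, then 5'-biotin/3'-phosphotyrosine-FITC DNA substrate (15 nM) added for 5 min. AlphaScreen beads (10 ug/ml) added, 10 min RT; tyrosine-FITC cleavage read as signal loss.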
TDP1 cell CPT – DT40-hTDP1 cell growth loss with CPT | actives 12% (n = 420,000) | chicken DT40 Tdp1-/-;hTDP1 cells + 20 nM CPT, ATP luminescence, 48 h | Potency, µM (highest dose often 46.2 µM), inactives show at the highest dose activity change, negative = growth inhibition, actives largely listed as inhibitors; further: potency means the concentration at half of the fitted maximal effect; nearly all actives have a fitted effect of over 55% in size
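Chicken DT40 Tdp1-/- cells complemented with human TDP1, 400 cells/well, exposed to compounds plus 20 nM camptothecin for at least 48 h at 37 C; viability read as ATP content by CellTiter-Glo luminescence.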
An asterisk follows results filed as active; ? = inconclusive; nt = no result shown; [ ] = remark or other dose. Compounds with a hit are over-represented: about 19% of the library has one in this group of screens. Unless noted, the call rests on the fitted dose curve; in most records, active means well fitted curve in the direction sought with a large enough effect; inconclusive means small, poorly fitted or top-dose-only effect, or another doubt; inactive means no such curve, though single readings can be large; an effect the other way counts as inactive or inconclusive. On the % scale 0 is the no-effect control and ±100 the full control effect.

SMILES	IL1B secr inh	ELG1 repair inh	Giardia killer	DT40 TDP1 no CPT	TDP1 inh	TDP1 cell CPT
O=C(Cc1ccccc1)NCC(=O)OCC(=O)c1cccc([N+](=O)[O-])c1	3	9%	21	-12%	-2%	?
O=C(NCC(c1cccnc1)N1CCOCC1)C(=O)Nc1cccc(Cl)c1 (centres undefined)	nt	nt	nt	?	6%	?
Cc1cc(SCC(=O)OCC(=O)N(CCC#N)c2ccccc2)nc2ccccc12	4	12%	-8	-23%	nt	-8%
Cc1ncoc1C(=O)N1CCCC(C(=O)c2ccc(Oc3ccccc3)cc2)C1 (centres undefined)	0	?	-16	-10%	nt	6%
CCCNC(=S)Nc1ccccc1	21	2%	3	8%	4%	10%
c1nc(N2CCOCC2)c2c3c(sc2n1)CCCC3	18	?	2	?	1%	?
CCOC(=O)C1=C[C@@H](c2ccccc2)N(S(=O)(=O)c2ccc(C)cc2)[C@H]1c1ccc(F)cc1	6	nt	nt	?	nt	?
CCc1c(O)nc(SCC(=O)Nc2ccc(Cl)cc2)n(-c2ccccc2)c1=O	-3	nt	nt	-9%	nt	2%
O=C(CC1C(=O)NCCN1C(=O)c1ccc([N+](=O)[O-])cc1)Nc1ccc(F)cc1 (centres undefined)	-16	18%	-1	11%	1%	3%
CC(Oc1ccc(Br)cc1)C(=O)Nc1cc(Cl)ccc1N1CCN(C)CC1 (centres undefined)	-86*	-20%	23	?	nt	?
O=C(Nc1ccc2nc(SCC(=O)N3CCOCC3)sc2c1)c1cccc(Cl)c1	nt	nt	nt	18µM*	-1%	15µM*
COc1ccc(CN2C(=O)C(C)Nc3ncnc(N4CCN(c5ccccn5)CC4)c32)cc1 (centres undefined)	-20	5%	19	23µM*	5%	?
COc1ccc(CCN(C)CCCOc2ccc(S(=O)(=O)c3[nH]c4ccccc4c3C(C)C)cc2)cc1OC	nt	nt	nt	9.4µM*	17%[56.1 µM]	13µM*
c1ccc(C(c2ccccc2)N2CC[C@@]3(CCCNC3)C2)cc1	nt	nt	nt	26µM*	nt	?
COc1ccccc1C1C=C(c2ccc(Cl)cc2)Nc2nc(-c3ccc(Cl)cc3)nn21 (centres undefined)	nt	nt	nt	?	nt	16µM*
N#CC1=C(N)OC2=C(C(=O)CCC2)C1C1C=CCCC1 (centres undefined)	-12	3%	2	-26%	4%	-16%
Cc1cccn2c(=O)c3cc(C(=O)NC4CCCCC4C)n(C)c3nc12 (centres undefined)	-17	0%	45	?	7%	-25%
CN(C)S(=O)(=O)c1cccc(NC(=O)c2cc(-c3cccs3)nc3ccccc23)c1	-3	7.3µM*	-18	10µM*	3%	?
CCOc1ccc(C(=O)NCC(=O)NCC(c2ccc(OC)cc2)N2CCCC2)cc1 (centres undefined)	-23	-20%	2	5%	nt	-4%
C[C@H](NC(=O)Cc1cccc2ccccc12)C(=O)N1CCOCC1	11	2%	9	1%	-3%	-2%
CC(C)(CNC(=S)NCCc1ccccc1)CNC(=S)NCCc1ccccc1	-70*	?	0	29µM*	9%	8.2µM*
CCOC(=O)C1(Cc2cccc(OC)c2)CCN(Cc2ccc(C)s2)CC1	-118*	?	-5	18µM*	nt	21µM*
COC(=O)c1cc(=O)nc2sc(-c3ccc(F)cc3)nn12	-6	16%	-10	?	5%	23µM*
CCOC(=O)COc1ccc(S(=O)(=O)Nc2cccc(SC)c2)cc1	-9	1%	8	-18%	3%	?
CCn1c(SCC(=O)N/N=C/C=C/c2ccco2)nnc1-c1ccccc1	0	-2%	-4	-21%	22µM*	5%
SMILES	IL1B secr inh	ELG1 repair inh	Giardia killer	DT40 TDP1 no CPT	TDP1 inh	TDP1 cell CPT
O=C(N/N=C/C(Br)=C/c1ccccc1)c1cnccn1	-99*	0%	-2	2.3µM*	8%	1.6µM*
O=C(CN1CCCCC1)Nc1ccc(NC(=O)c2ccc(Cl)cc2)cc1Cl	-2	-11%	-6	26µM*	-2%	13µM*
COCCCn1c(=O)c2ccccc2n(Cc2ccccc2C)c1=O	-13	-6%	-5	?	3%	?
Cc1nn(CCCC(=O)Nc2ccccc2C(F)(F)F)c(=O)c2c1sc1ccccc12	nt	nt	nt	?	0%	-29%
Cc1ccc(C23CC4CC(CC(C(=O)N(C)C)(C4)C2)C3)cc1	-19	0%	12	21µM*	nt	?
O=C(Nc1ccc(F)c(S(=O)(=O)N2CCOCC2)c1)C1CCCCC1	9	?	-18	?	0%	?
CC(=O)N1CCOc2cc(S(=O)(=O)Nc3cccc(C(F)(F)F)c3)c(Cl)cc21	nt	nt	nt	?	11µM*	?
CC(C)CCC(CC(C)O)c1n[nH]c(=S)n1-c1ccccc1 (centres undefined)	0	3%	8	-4%	3%	-22%
Nc1ccc2[nH]ncc2c1	9	?	10	21µM*	4%	18µM*
Cc1ccc(Cl)cc1N1CCN(CC(=O)NC2CCCc3ccccc32)CC1 (centres undefined)	-9	-14%	10	16µM*	0%	?
Cc1oc(-c2cccs2)nc1CN1CCN(CC(C)C)C(CCO)C1 (centres undefined)	16	5%	19	?	nt	?
Cc1ccc(C)c(Cn2nnc(C(=O)Nc3ccc4c(c3)OCCO4)c2N)c1	-17	?	4	?	9%	?
O=C(Cc1ccccc1)NCC(=O)OCC(=O)c1cccc2ccccc12	nt	nt	6	-25%	1%	?
COc1ccc(S(=O)(=O)NCc2ccc(C(=O)N3CCN(c4ccccn4)CC3)cc2)cc1	-4	?	34	?	5%	8.9µM*
COc1cc(OC)cc(C(=O)Nc2ccc3nc(N4CCC(C)CC4)cc(C)c3c2)c1	nt	nt	nt	4.6µM*	-3%	9.2µM*
Cc1ccc(SCCC(=O)NCCSCc2ccccc2C)cc1	7	12%	8	-21%	-1%	-15%
CC(C)(C)c1ccc(C(=O)Nc2ccc(C(=O)OCc3cc(=O)n4ccsc4n3)cc2)cc1	nt	nt	nt	21µM*	-6%	21µM*
CCC(CC)C(=O)Nc1cc(OC)c(OC)cc1C(=O)O	24	5%	1	18µM*	2%	16µM*
Brc1ccccc1/C=N/Nc1ccc2ccccc2n1	-9	?	4	16µM*	3%	?

Source: PubChem BioAssay (National Center for Advancing Translational Sciences (NCATS))
